Source: PubChem BioAssay AID2391 (Southern Research Specialized Biocontainment Screening …, 2010)
The whole screen tested about 310,000 compounds, of which about 410 (0.13%) were called active. Roughly 2% stayed inconclusive and do not appear here. How the calls were made is not given here. These entries were drawn from the full list. Measured potencies and affinities stand elsewhere.

Test: RSV antiviral activity via CPE protection, HEp-2 cells, primary 10 µM value included (AID 2391)
Conditions: RSV-induced CPE inhibition, at 10 µM, stronger effect = higher value

SMILES | CPE inhibition
COc1ccc(NC(=O)c2sc3nc(-c4cccnc4)ccc3c2N)cc1OC | 1.58% (inactive)
COc1ccc(-c2ccc3c(N)c(C(=O)c4ccc(OC)c(OC)c4)sc3n2)cc1 | 1.75% (inactive)
O=C(Nc1nc(-c2ccccc2)cs1)c1cccc([N+](=O)[O-])c1C(=O)O | 0.63% (inactive)
CCCC(=O)Oc1ccc(C2NC(=O)c3ccccc3O2)cc1OC (stereo not drawn) | -0.32% (inactive)
CCNS(=O)(=O)c1ccc(CCC(=O)NCc2ccccn2)cc1 | -0.26% (inactive)
CS(=O)(=O)N1N=C(c2ccco2)CC1c1ccc(Br)cc1 (stereo not drawn) | -1.1% (inactive)
CCOc1c(Cl)cc(CNCc2ccccn2)cc1OC | 0.14% (inactive)
C/C(N)=C(/C#N)C(=O)COC(=O)CNS(=O)(=O)c1c(F)cccc1F | 1.63% (inactive)
C/C(N)=C(/C#N)C(=O)COC(=O)CNS(=O)(=O)c1ccc(C)cc1 | 0.79% (inactive)
CCOC(=O)c1sc(=NC(=O)c2ccc(OC(C)C)cc2)n(C)c1C | -0.02% (inactive)
Cc1cc[n+](C(C)C(=O)c2ccc(Cl)cc2)cc1 (stereo not drawn) | 0.43% (inactive)
COC(=O)C1=C(N)Oc2cc(C)n(Cc3ccccc3)c(=O)c2C1c1ccccc1 (stereo not drawn) | 3.61% (inactive)
O=C(Nc1ccccc1N1CCN(C(=O)c2ccc(Cl)cc2)CC1)c1ccc(Br)cc1 | 10.3% (inactive)
CN(C)C(=O)COC(=O)c1ccccc1OCC(=O)Nc1ccc(SC(F)F)cc1 | 0.56% (inactive)
CC(C)(C)NC(=O)COC(=O)c1ccccc1Nc1ccc(SC(F)F)cc1 | 20.3% (inactive)
c1ccc2[nH]cnc2c1 | 3.25% (inactive)
Clc1cc2nc[nH]c2cc1Cl | 2.89% (inactive)
OCc1cn(-c2ccc(Cl)cc2)nn1 | 0.61% (inactive)
COc1cc(NC(=O)C2CC(=O)N(CCc3ccc(F)cc3)C2)cc(OC)c1OC (stereo not drawn) | 1.32% (inactive)
CCn1c2ccc(F)cc2c2nnc(NN)nc21 | 8.49% (inactive)

SMILES | CPE inhibition
CCCn1c2ccc(F)cc2c2nnc(NN)nc21 | 2.66% (inactive)
Cc1nn(-c2ccccc2)cc1/C=N/NS(=O)(=O)c1ccccc1 | 0.36% (inactive)
Cc1nc(-c2cccc(S(=O)(=O)N3CCOCC3)c2)cs1 | 2.05% (inactive)
O=S(=O)(c1cccc(-c2csc(-c3cccnc3)n2)c1)N1CCOCC1 | 18.8% (inactive)
CC(C)(C)c1ccc(C(=O)c2c[nH]c(C(=O)NCCCn3ccnc3)c2)cc1 | 15.1% (inactive)
CC(C)[C@H](NC(=O)N1CCn2c1nc1ccccc12)C(=O)NCc1ccco1 | 5.22% (inactive)
CC(C)[C@H](NC(=O)N1CCn2c1nc1ccccc12)C(=O)NCc1ccc(F)cc1 | 7.05% (inactive)
COc1cc(C(=O)NNC(=O)COc2ccccc2Cl)ccc1OCC(=O)N1CCOCC1 | 0.6% (inactive)
O=C(Nc1cccc(NC(=O)c2ccccc2Cl)c1)c1ccco1 | 2.07% (inactive)
c1ccc(N2CCN(c3ncnc4scc(-c5cccs5)c34)CC2)cc1 | 12.1% (inactive)
COc1ccccc1C(=O)NCCCNc1ccc([N+](=O)[O-])cc1 | 0.97% (inactive)
CCn1c(=O)c2cc(C(=O)N(C)c3ccc(OC)cc3OC)sc2c2ccccc21 | 13.1% (inactive)
CCn1c(=O)c2cc(C(=O)N(C)c3ccccc3F)sc2c2ccccc21 | 17.4% (inactive)
Cc1ccc(-c2nn(-c3ccccc3)cc2CN(Cc2ccccc2)C(=O)c2ccco2)o1 | 22.2% (inactive)
Cc1c(CC(=O)N[C@@H](C)C(=O)O)c(=O)oc2c(C)c3occ(-c4ccccc4)c3cc12 | 6.88% (inactive)
CCCCC(NC(=O)Cc1c(C)c2cc3c(C)c(C)oc3c(C)c2oc1=O)C(=O)O (stereo not drawn) | 1.13% (inactive)
COc1ccc(Cl)cc1N(C(C)C(=O)O)S(C)(=O)=O (stereo not drawn) | 1.24% (inactive)
CC(C)COc1ccc(C(=O)NNC(=O)c2ccc(=O)[nH]c2)cc1 | 0.85% (inactive)
CCCCn1c(N)c(N(CCOC)C(=O)c2cc(CC)c(C)s2)c(=O)[nH]c1=O | 0.21% (inactive)
COc1ccccc1N(Cc1ccccc1)S(=O)(=O)c1cccc(C(=O)Nc2ccc(C)cn2)c1 | 40.7% (inactive)

SMILES | CPE inhibition
COc1ccccc1N(Cc1ccccc1)S(=O)(=O)c1cccc(C(=O)Nc2ccccn2)c1 | 40.2% (inactive)
Cc1ccc(N(CCC#N)C(=O)COC(=O)C2CCN(S(=O)(=O)c3ccc(C)c(C)c3)CC2)cc1 | 3.94% (inactive)
CCN(CC)c1ccc(-c2nnc(SCC(=O)N(CCOC)c3c(N)n(CC(C)C)c(=O)[nH]c3=O)o2)cc1 | 8.83% (inactive)
COCCN(C(=O)CSc1nnc(-c2ccc(Cl)cc2)o1)c1c(N)n(CC(C)C)c(=O)[nH]c1=O | 2.35% (inactive)
COc1cc(OC)c2c(C)cc(=O)oc2c1 | 0.35% (inactive)
CCc1cc(=O)oc2cc(OC(C)=O)cc(OC(C)=O)c12 | 5.44% (inactive)
CCOc1ccccc1N(CC(=O)N1CCC(C(N)=O)CC1)S(=O)(=O)c1ccc(SC)cc1 | 1.65% (inactive)
Cc1ccc(Cl)cc1NC(=O)CSc1sc2c(O)cc(=O)[nH]c2c1C#N | -0.05% (inactive)
Cc1ccc(C)c(OCC(=O)NCC(c2ccco2)N2CCCCC2)c1 (stereo not drawn) | -1.03% (inactive)
OCCOCCn1c(C(CO)Nc2nc(-c3ccc(Cl)cc3)cs2)nc2ccccc21 (stereo not drawn) | 9.48% (inactive)
c1ccc(Nc2nc(-c3ccncc3)nc3ccccc23)cc1 | 4.52% (inactive)
Fc1ccc(Nc2nc(-c3ccncc3)nc3ccccc23)cc1 | 4.4% (inactive)
COc1ccc(C(=O)NCCn2cc(SCC(=O)NCC3CCCO3)c3ccccc32)cc1 (stereo not drawn) | 0.51% (inactive)
Cc1ccc(S(=O)(=O)N2CCC(C(=O)Nc3ccc(S(=O)(=O)N4CCCC4)cc3)CC2)cc1 | 0.34% (inactive)
Cc1ccc(NC(=O)C2CCN(S(=O)(=O)c3ccc(F)cc3)CC2)cc1 | -1.19% (inactive)
CC(NC(=O)c1ccccc1NC(=O)c1ccccc1)C(=O)N1CCOCC1 (stereo not drawn) | 3.72% (inactive)
CN1CCc2[nH]c3ccc(C(=O)NN)cc3c2C1 | -1.2% (inactive)
Cc1ccc2[nH]c3c(c2c1)CN(C)CC3 | -0.58% (inactive)
